Results published in PubChem BioAssay (NCATS).
Several values for one entry are separate records, joined by “and”; a condition that tells them apart may be missing. Identical values can stand only once. Records with an inconclusive call do not appear. Activity calls are given as the source filed them. Unless noted, calls follow the shape of the dose curve; as a rule, active = well fitted curve in the direction sought with a large enough effect; inconclusive = small, poorly fitted or top-dose-only effect, or another doubt; inactive = no such curve, though single readings can be large; an effect the other way counts as inactive or inconclusive.

Experiments:
[1] = AP1 Signaling Pathway (AID 357; active = well fitted curve in either direction with a large enough effect, not every such curve was filed as active;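 also: ME-180 reporter cells stimulated with EGF at its EC50 level; % is scaled to controls: 0 for no effect and ±100 for the full control effect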); settings: ME-180 AP-1-bla reporter, EGF-induced, beta-lactamase ratio, 5 h; at 7.69 µM (top of the series) unless noted
Procedure, shortened: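 Cells are seeded overnight, exposed to compound titrations and an EC50 level of EGF for 5 hours at 37 °C, then loaded with CCF4 dye for 2.5 hours. Beta-lactamase activity under the AP-1 element is read as a blue/green ratio.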

[2] = target: Cytochrome P450 1A2 (Homo sapiens) (UniProt P05177); assay: p450-cyp1a2 (AID 410; calls by dose curve; also: potency is read from the fitted curve at half-maximal effect)
Cytochrome P450 1A2 (Homo sapiens), sequence (P05177 whole entry, looked up): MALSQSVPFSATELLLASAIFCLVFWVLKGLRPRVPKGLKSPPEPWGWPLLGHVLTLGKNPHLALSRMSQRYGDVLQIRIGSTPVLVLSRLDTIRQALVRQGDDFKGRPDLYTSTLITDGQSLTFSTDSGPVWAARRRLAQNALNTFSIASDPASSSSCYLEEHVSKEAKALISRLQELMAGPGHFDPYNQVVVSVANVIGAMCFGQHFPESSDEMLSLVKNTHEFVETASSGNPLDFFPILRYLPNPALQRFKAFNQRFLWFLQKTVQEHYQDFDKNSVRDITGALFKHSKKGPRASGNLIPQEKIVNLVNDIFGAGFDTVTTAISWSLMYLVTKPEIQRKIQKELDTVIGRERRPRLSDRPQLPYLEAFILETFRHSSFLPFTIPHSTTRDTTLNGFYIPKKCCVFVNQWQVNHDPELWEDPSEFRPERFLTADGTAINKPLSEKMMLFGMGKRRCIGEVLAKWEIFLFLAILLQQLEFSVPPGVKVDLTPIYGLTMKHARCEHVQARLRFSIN
Procedure, shortened: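 Luminescent readout of luciferin formed from Luciferin-ME by human CYP1A2; data normalized against complete inhibition by 57 uM furafylline. Enzyme 20nM, substrate 100uM at Km, 100mM KPO4 buffer, 60 min reaction at room temperature.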

[3] = NFAT Signaling Pathway (AID 444; active = well fitted curve in either direction with a large enough effect, not every such curve was filed as active;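 also: carbachol stimulus at about its EC50 of 1 µM final; % is scaled to controls: 0 for no effect and ±100 for the full control effect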); settings: Jurkat NFAT-bla M1, carbachol, beta-lactamase ratio, 5 h; at 7.69 µM (top of the series) unless noted
Procedure, shortened: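 Jurkat cells carrying an NFAT-driven β-lactamase reporter and co-transfected muscarinic M1 receptor were treated with compound plus carbachol (1 uM final, an EC50 level) for 5 h at 37 °C. CCF4 loading followed for 1 h at RT; 460/530 nm ratio gave %activity.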

[4] = Stat Signaling Pathway (AID 446; active = well fitted curve in either direction with a large enough effect, not every such curve was filed as active;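 also: ME-180 cervical cancer cells given 40 pM IL-6 alongside compound; SIE-controlled beta-lactamase reporter measured as 460/530 nm FRET emission ratio; % is scaled to controls: 0 for no effect and ±100 for the full control effect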); settings: ME-180 SIE beta-lactamase reporter, IL-6 stimulated, 5 h; at 7.69 µM (top of the series) unless noted
Procedure, shortened: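 ME-180 SIE-bla cells; overnight plating; cpd + IL-6 40 pM, 5 h, 37 C; LiveBLAzer 2.5 h RT; 460/530 nm emission ratio. Normalized to 300 pM IL-6 and 125 nM JAK inhibitor controls.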

[5] = target: Glucocorticoid receptor (Homo sapiens) (UniProt P04150); assay: GR-GFP Redistribution (AID 450;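 active = compounds whose dose series gives a full or clear partial fitted curve of increased nuclear translocation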; also: potency is read from the fitted curve at half-maximal effect); settings: U2OS GR-GFP nuclear translocation, laser cytometry, 2 h
Glucocorticoid receptor (Homo sapiens), sequence (P04150 whole entry, looked up, the tested form may be a part): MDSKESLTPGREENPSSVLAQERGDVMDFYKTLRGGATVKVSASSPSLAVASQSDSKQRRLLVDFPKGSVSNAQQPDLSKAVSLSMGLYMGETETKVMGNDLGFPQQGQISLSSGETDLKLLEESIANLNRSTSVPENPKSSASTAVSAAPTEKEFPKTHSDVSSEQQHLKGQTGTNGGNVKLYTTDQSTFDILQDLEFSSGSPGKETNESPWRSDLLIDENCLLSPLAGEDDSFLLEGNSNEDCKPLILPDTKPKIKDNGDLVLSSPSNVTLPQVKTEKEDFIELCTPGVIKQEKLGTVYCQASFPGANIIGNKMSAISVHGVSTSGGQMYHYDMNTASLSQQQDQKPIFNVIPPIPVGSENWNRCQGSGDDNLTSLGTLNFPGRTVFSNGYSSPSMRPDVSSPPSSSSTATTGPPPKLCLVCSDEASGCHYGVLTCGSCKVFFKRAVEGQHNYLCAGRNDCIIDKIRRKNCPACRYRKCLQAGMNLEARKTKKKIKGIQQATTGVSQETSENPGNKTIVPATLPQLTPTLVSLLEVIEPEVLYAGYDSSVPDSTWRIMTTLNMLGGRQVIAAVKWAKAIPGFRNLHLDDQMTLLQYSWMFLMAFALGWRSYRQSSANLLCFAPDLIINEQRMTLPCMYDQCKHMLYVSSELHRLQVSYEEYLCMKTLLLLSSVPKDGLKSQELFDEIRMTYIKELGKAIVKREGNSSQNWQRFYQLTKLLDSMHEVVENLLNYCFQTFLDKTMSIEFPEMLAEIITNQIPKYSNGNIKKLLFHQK

[6] = target: Glucocorticoid receptor (Homo sapiens) (UniProt P04150); assay: GR-EFC Redistribution (AID 451; calls by dose curve; also: potency is read from the fitted curve at half-maximal effect); settings: CHO-K1 GR-EFC translocation, beta-gal luminescence, 2 h
Procedure, shortened: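 CHO-K1 cells stably expressing nuclear-localized β-gal enzyme acceptor and GR fused C-terminally to the enzyme donor fragment; ligand-driven nuclear translocation restores β-gal by complementation. Compounds titrated up to 46 uM final, 2 h at 37 °C; luminescence read.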

[7] = target: 3',5'-cyclic-AMP phosphodiesterase 4B (Homo sapiens) (UniProt Q07343); assay: qHTS Assay for Inhibitors of PDE-IV (AID 607; active = well fitted activation curve with a large enough effect in the main read-out, with a control signal flat, not every such curve was filed as active; also: % of control where 0% means no effect)
3',5'-cyclic-AMP phosphodiesterase 4B (Homo sapiens), sequence (Q07343 whole entry, looked up): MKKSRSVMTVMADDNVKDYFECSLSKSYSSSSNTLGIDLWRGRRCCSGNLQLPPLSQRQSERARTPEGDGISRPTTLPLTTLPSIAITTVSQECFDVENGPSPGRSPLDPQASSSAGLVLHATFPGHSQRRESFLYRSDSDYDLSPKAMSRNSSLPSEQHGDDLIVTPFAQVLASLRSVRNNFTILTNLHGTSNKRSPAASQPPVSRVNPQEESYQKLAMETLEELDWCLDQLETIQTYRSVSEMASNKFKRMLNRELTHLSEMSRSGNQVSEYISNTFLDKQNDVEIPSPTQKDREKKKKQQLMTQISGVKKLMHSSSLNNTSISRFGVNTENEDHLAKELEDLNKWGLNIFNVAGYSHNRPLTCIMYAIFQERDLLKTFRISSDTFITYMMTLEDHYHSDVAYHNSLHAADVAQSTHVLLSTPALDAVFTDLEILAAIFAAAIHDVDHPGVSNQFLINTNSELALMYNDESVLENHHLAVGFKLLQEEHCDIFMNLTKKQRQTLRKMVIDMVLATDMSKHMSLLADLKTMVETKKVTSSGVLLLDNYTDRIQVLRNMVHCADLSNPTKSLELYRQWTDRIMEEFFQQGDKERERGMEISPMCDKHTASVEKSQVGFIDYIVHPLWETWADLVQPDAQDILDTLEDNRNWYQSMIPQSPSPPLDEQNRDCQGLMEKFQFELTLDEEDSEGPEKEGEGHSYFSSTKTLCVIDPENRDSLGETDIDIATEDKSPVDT
Procedure, shortened: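 ACTOne HEK293 cells carry a modified cAMP-gated CNG channel and express endogenous PDE4; plated 1000 cells/well, compounds up to 22.9 uM final. Membrane-potential dye fluorescence (ex 535/em 590) was read; parental cells received 10 uM forskolin + 100 uM RO 20-1724.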

[8] = target: Guanine nucleotide-binding protein G(i) subunit alpha-1 (Homo sapiens) (UniProt P63096); assay: qHTS Assay for Inhibitors of RGS12 GoLoco Motif Activity (Green Fluorophore) (AID 879);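 also: 0% = labeled peptide with Gαi1 and full inhibition = labeled peptide alone without protein; negative values mean loss of peptide binding seen as reduced polarization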
Guanine nucleotide-binding protein G(i) subunit alpha-1 (Homo sapiens), sequence (P63096 whole entry, looked up): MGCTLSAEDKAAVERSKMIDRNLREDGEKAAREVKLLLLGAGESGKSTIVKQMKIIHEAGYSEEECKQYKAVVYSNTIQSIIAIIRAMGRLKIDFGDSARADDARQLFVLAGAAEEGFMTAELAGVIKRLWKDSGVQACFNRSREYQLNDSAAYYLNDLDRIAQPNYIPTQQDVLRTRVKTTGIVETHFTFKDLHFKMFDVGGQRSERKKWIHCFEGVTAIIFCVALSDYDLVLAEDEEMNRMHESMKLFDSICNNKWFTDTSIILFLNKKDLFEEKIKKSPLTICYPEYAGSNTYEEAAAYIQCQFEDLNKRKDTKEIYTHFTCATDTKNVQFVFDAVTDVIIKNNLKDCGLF
Procedure, shortened: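 Fluorescence polarization assay: 50 nM Gαi1 with 10 nM FITC-labeled RGS12 GoLoco peptide in 10 mM Tris pH 7.5, 150 mM NaCl, 0.1 mM GDP, 0.05% NP40, 10 min at room temperature with compound.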

[9] = target: Cytochrome P450 3A4 (Homo sapiens) (UniProt P08684); assay: qHTS Assay for Inhibitors and Substrates of Cytochrome P450 3A4 (AID 884); also: potency is read from the fitted curve at half-maximal effect; nearly all actives have a fitted effect of over 50% in size
Cytochrome P450 3A4 (Homo sapiens), sequence (P08684 whole entry, looked up): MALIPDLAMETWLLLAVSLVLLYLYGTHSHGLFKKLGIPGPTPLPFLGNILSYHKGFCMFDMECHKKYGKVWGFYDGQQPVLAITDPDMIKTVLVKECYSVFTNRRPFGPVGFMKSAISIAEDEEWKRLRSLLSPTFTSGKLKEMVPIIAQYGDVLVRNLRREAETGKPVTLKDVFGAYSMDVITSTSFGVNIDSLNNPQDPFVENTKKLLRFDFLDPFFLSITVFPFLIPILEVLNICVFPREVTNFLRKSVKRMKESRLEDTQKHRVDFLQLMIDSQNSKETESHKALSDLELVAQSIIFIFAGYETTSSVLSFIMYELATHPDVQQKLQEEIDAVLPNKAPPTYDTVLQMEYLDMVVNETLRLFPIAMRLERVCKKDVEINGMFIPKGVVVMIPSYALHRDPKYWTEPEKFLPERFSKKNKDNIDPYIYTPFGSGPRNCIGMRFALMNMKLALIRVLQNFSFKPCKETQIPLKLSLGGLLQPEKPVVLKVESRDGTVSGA
Procedure, shortened: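 20 nM human CYP3A4 with 25 uM Luciferin-PPXE (at KM) in 200 mM KPO4, preincubated 10 min with compound; NADPH regeneration started a 60 min RT reaction. Luciferin detected by luminescence, normalized to 57 uM ketoconazole as full inhibition.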

[10] = target: Cytochrome P450 3A4 (Homo sapiens) (UniProt P08684); assay: qHTS Assay for Activators of Cytochrome P450 3A4 (AID 885); also: nearly all actives have a fitted effect of over 65% in size
Procedure, shortened: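 20nM CYP3A4 + 25uM Luciferin-PPXE (=KM), 200mM KPO4; cpd 10 min RT; NADPH regen, 60 min RT; stop w/ detection buffer, 20 min; luminescence. Normalized to 57 uM ketoconazole.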

[11] = target: Cytochrome P450 2C19 (Homo sapiens) (UniProt P33261); assay: qHTS Assay for Inhibitors and Substrates of Cytochrome P450 2C19 (AID 899); also: potency is read from the fitted curve at half-maximal effect; nearly all actives have a fitted effect of over 60% in size
Procedure, shortened: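 NADPH-dependent conversion of Luciferin-H EGE (10uM, at KM) by 5nM enzyme in 50mM KPO4, 60 min at 37C following 10 min compound preincubation. Stopped with luciferin detection buffer; luminescence read after 20 min.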

[12] = qHTS Assay for Identification of Small Molecule Agonists for Thrombopoietin (TPO) Signaling Pathway (AID 917); also: % is scaled to controls: 0 for no effect and ±100 for the full control effect
Procedure, shortened: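 Activators of TPO signaling were sought in murine Ba/F3 cells transfected with the human receptor, using a luciferase gene driven by the Glycoprotein IIb promoter; 24-hr compound exposure at 37 C alongside 26 pM TPO, in IL-3-free medium.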

[13] = target: Muscarinic acetylcholine receptor M1 (Rattus norvegicus) (UniProt P08482); assay: qHTS Assay for Antagonists of Acetylcholine Muscarinic M1 Receptor: Measurement of IP-One Response (AID 944); also: nearly all actives have a fitted effect of over 75% in size
Muscarinic acetylcholine receptor M1 (Rattus norvegicus), sequence (P08482 whole entry, looked up): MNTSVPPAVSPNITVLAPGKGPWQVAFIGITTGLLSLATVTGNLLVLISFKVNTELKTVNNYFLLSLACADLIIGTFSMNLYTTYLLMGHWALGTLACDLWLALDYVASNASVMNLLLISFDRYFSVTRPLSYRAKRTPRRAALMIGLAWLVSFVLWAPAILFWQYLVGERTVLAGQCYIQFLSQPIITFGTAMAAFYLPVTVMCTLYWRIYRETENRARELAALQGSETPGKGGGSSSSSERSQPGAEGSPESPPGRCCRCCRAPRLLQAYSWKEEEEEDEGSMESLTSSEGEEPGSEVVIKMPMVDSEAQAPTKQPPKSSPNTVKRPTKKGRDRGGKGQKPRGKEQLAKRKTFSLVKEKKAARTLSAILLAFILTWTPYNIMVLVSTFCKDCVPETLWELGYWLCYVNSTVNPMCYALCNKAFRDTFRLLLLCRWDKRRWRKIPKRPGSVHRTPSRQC
Procedure, shortened: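 M1-CHO (rat), 2000 cells/well, overnight recovery; cpd 10 min; carbachol EC80 (200 nM), 30 min, HEPES buffer + 50 mM LiCl pH 7.4; IP-One HTRF, Ex 337, Em 620/665 nm.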

[14] = target: Pyruvate kinase (Leishmania mexicana) (UniProt Q27686); assay: qHTS Validation Assay for Inhibitors of Leishmania Mexicana Pyruvate Kinase (AID 945);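 also: 0% = DMSO only neutral control wells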
Procedure, shortened: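 Pyruvate kinase activity of E451W LmPYK (0.2 nM) was followed as ATP output after 1 h at room temperature with 0.5 mM PEP and 0.1 mM ADP, detected by PKLight luminescence.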

[15] = target: Pyruvate kinase PKM (Homo sapiens) (UniProt P14618); assay: qHTS Assay for Activators of Human Muscle Pyruvate Kinase (AID 954; active = well fitted curve in the direction sought with a large enough effect, not every such curve was filed as active;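 also: 0% = uninhibited enzyme and -100% = no enzyme or full thiadiazolimine inhibition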)
Pyruvate kinase PKM (Homo sapiens), sequence (P14618 whole entry, looked up): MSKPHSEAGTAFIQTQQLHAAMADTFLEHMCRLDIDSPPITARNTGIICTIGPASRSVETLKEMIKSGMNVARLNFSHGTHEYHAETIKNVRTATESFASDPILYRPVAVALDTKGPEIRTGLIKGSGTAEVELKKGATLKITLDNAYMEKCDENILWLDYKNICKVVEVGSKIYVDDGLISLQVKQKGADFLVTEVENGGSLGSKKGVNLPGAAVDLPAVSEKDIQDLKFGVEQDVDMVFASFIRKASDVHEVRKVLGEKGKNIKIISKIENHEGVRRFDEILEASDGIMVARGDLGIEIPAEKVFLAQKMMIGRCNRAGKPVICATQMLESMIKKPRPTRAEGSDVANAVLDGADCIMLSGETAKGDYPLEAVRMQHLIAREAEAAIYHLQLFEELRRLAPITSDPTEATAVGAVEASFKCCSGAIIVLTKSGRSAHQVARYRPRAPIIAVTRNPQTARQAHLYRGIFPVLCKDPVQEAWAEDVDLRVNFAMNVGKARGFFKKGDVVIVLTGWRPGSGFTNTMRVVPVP
Procedure, shortened: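 Luminescence from a luciferase ATP-detection/stop reagent reported PKM2 activity. Reactions contained 0.1 nM purified human enzyme, 0.5 mM PEP, 0.1 mM ADP and 7 mM MgCl2 at pH 7.2, run 1 h at RT.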

[16] = target: Alpha-galactosidase (Coffea arabica) (UniProt Q42656); assay: Counterscreen for Glucocerebrosidase Inhibitors: qHTS Assay for Coffee Bean alpha-Galactosidase at pH 4.5 (AID 957);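 also: plate controls were enzyme alone for no effect and no enzyme for full effect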
Alpha-galactosidase (Coffea arabica), sequence (Q42656 whole entry, looked up): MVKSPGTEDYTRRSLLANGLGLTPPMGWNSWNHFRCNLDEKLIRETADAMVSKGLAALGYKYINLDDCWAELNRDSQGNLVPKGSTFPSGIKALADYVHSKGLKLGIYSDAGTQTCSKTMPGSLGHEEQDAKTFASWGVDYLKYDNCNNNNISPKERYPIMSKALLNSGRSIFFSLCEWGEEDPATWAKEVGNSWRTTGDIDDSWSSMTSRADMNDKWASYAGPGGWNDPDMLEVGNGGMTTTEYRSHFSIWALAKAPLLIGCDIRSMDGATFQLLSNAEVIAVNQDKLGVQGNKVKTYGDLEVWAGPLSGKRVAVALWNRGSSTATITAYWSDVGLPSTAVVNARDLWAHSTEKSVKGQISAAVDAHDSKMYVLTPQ
Procedure, shortened: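 Coffee bean alpha-galactosidase 2 nM, substrate 4-MU-alpha-Gal 80 uM, pH 4.5 citrate/Tween-20, 20 min RT. Cpd titration 0.7 nM–77 uM. Stop pH 10, fluorescence 365/440 nm; Hill-equation AC50.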

[17] = target: Alpha-galactosidase A (Homo sapiens) (UniProt P06280); assay: Counterscreen for Glucocerebrosidase Inhibitors: qHTS Assay for Human alpha-Galactosidase at pH 4.5 (AID 992); also: 0% is about no effect
Alpha-galactosidase A (Homo sapiens), sequence (P06280 whole entry, looked up): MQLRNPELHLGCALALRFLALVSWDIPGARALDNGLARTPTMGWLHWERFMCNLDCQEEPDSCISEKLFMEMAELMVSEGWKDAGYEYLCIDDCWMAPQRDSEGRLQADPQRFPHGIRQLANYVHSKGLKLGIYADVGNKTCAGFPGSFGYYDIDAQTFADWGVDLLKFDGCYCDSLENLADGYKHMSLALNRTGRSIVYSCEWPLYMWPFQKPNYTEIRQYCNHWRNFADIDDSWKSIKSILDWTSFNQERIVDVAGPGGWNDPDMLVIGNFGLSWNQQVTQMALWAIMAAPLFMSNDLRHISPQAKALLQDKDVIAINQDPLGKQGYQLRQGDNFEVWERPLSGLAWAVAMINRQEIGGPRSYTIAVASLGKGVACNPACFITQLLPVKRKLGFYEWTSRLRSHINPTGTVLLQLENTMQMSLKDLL
Procedure, shortened: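 Enzyme at 2 nM final was combined with compound (0.7 nM to 77 uM) and 80 uM 4-methylumbelliferyl alpha-D-galactopyranoside in 50 mM citric acid, 0.005% Tween-20, pH 4.5. After 20 min at room temperature, fluorescence was read (Ex 365/Em 440 nm); AC50 came from Hill fits.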

[18] = target: alpha-glucosidase (Oryza sativa, rice) (UniProt Q653V4); assay: Counterscreen for Glucocerebrosidase Inhibitors: qHTS Assay for Rice alpha-Glucosidase at pH 5.0 (AID 997);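 also: 0% = full activity with enzyme and -100% = basal without enzyme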
Procedure, shortened: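 Rice alpha-glucosidase (4 nM final) with 400 uM 4-methylumbelliferyl-alpha-D-glucopyranoside in citrate buffer pH 5.0, 20 min at room temperature, stopped at pH 10; fluorescence 365/440 nm, compounds 0.7 nM–77 uM, AC50 from Hill fits.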

[19] = target: Alpha-galactosidase (Coffea arabica) (UniProt Q42656); assay: Counterscreen for Glucocerebrosidase Inhibitors: qHTS Assay for Coffee Bean alpha-Galactosidase at pH 5.9 (AID 998);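 also: plate controls were uninhibited enzyme for no effect and no-enzyme basal signal for full effect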
Procedure, shortened: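 Green coffee bean enzyme (2 nM final) was incubated with compounds (0.7 nM–77 uM) and 4-methylumbelliferyl alpha-D-galactopyranoside (80 uM) in citrate buffer pH 5.9, 20 min at room temperature. High-pH stop; fluorescence 365/440 nm; AC50 from Hill fits.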

[20] = target: Mitogen-activated protein kinase 10 (Mus musculus) (UniProt Q61831); assay: JNK3 AlphaScreen Assay (AID 530; active = well fitted curve in either direction with a large enough effect, not every such curve was filed as active)
Procedure, shortened: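 Inhibitors reduce antibody binding to phosphorylated biotin-cJun, lowering AlphaScreen luminescence. Lysates from HepG2 cells pre-activated by IL-1beta plus TNF-alpha supplied JNK3; compounds were titrated.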

[21] = target: Cytochrome P450 2C9 (Homo sapiens) (UniProt P11712); assay: qHTS Assay for Inhibitors and Substrates of Cytochrome P450 2C9 (AID 883); also: potency is read from the fitted curve at half-maximal effect; nearly all actives have a fitted effect of over 60% in size
Procedure, shortened: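 A luminogenic readout tracked human CYP2C9 (10nM) converting deoxyluciferin (100uM, at KM) in 25mM KPO4 during 60 min at 37C with regenerated NADPH. Values normalized to 57uM sulphaphenazole as complete inhibition.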

[22] = target: Cytochrome P450 2D6 (Homo sapiens) (UniProt P10635); assay: qHTS Assay for Inhibitors and Substrates of Cytochrome P450 2D6 (AID 891);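 also: luciferin methyl ether substrate demethylated by CYP2D6 with NADPH regeneration; % is scaled to controls: 0 for no effect and ±100 for the full control effect; nearly all actives have a fitted effect of over 60% in size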
Procedure, shortened: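 Human CYP2D6 (5 nM) with 30 uM Luciferin-ME EGE (at Km) in 100 mM KPO4, compound preincubated 10 min, then NADPH regeneration system for 60 min at room temperature. Luciferin read by luminescence; normalized to 1.43 uM quinidine.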

[23] = qHTS Assay for Identification of Small Molecule Antagonists for NFkB Signaling Pathway (AID 895; active = well fitted inhibition curve with a large enough effect in the signal ratio, with a control signal flat, not every such curve was filed as active; the % refers to the signal ratio; also: potency is read from the fitted curve at half-maximal effect)
Procedure, shortened: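 NFkB-bla ME-180 cervical carcinoma cells with beta-lactamase reporter under NFkB response element; compounds added, then TNF alpha at 10 pM final (EC50), 5 h at 37 C. LiveBLAzer substrate 2 h, room temperature; emission 460/530 nm at 405 nm excitation.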

[24] = qHTS Assay for Identification of Small Molecule Antagonists for Thrombopoietin (TPO) Signaling Pathway (AID 918); settings: TPO-dependent cell signaling reporter, antagonist mode; also: potency is read from the fitted curve at half-maximal effect; nearly all actives have a fitted effect of over 60% in size
Procedure, shortened: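 Ba/F3 (murine, hTPO-R, GPIIb-luc reporter); overnight IL-3 withdrawal; cpd + TPO 26 pM final (EC50); 24 h 37 C/5% CO2; Steadylite luminescence after 10 min RT.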

[25] = target: Muscarinic acetylcholine receptor M1 (Rattus norvegicus) (UniProt P08482); assay: qHTS Assay for Antagonists of Acetylcholine Muscarinic M1 Receptor: Kinetic Measurement of Intracellular Calcium Response (AID 943);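 also: Fluo-4 calcium signal as peak divided by basal fluorescence over 4 min; nearly all actives have a fitted effect of over 75% in size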
Procedure, shortened: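 Rat M1-CHO cells, 2000/well, overnight → Fluo-4 no-wash dye with probenecid, 1 h 37C → compound 10 min, room temp → basal read 6 s → carbachol EC80 (100 nM) → 4 min kinetic read; peak/basal.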

[26] = target: Ubiquitin carboxyl-terminal hydrolase 1 (Homo sapiens) (UniProt O94782); assay: Inhibitors of USP1/UAF1: Pilot qHTS (AID 504865); also: potency is read from the fitted curve at half-maximal effect; nearly all actives have a fitted effect of over 35% in size
Procedure, shortened: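 1nM USP1/UAF1 + cpd, 15 min RT; start w/ Ub-Rho 150nM final; kinetic FL 480/540 nm, 6 reads q60 s. Buffer 50mM HEPES pH 7.8, 0.5mM EDTA, 1mM TCEP, 0.01% Tween-20, 0.1 mg/ml BSA.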

[27] = target: DNA dC->dU-editing enzyme APOBEC-3G (Homo sapiens) (UniProt Q9HC16); assay: qHTS for inhibitors of Vif-A3G interactions: Validation (AID 588379); also: 0% is about no effect
Procedure, shortened: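 HeLa cells stably expressing Vif and A3G-eYFP, 700 cells/well, incubated overnight at 37 deg C, then exposed to compound overnight at 37 deg C. Inhibition of Vif-mediated degradation read as increased yellow fluorescence (Ex 488/Em 500-530) by laser-scanning cytometry.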

C[C@@H]1Cc2cc3c(cc2C(c2ccc(N)cc2)=NN1)OCO3
inactive: activity change, negative = inhibition [1] -10.9% [at 38 µM] | activity change, negative = inhibition [3] -10.6% [at 38 µM] | activity, negative = inhibition [4] 13.7% [at 38 µM] | Potency [5] > 46 µM | Potency [6] > 46 µM | outcome [7] | outcome [8] | Potency [10] | outcome [12] | Potency [13] | outcome [14] | outcome [15] | outcome [16] | outcome [17] | outcome [18] | outcome [19]
active: Potency [2] 5.01 µM | Potency [9] 2.51 µM | Potency [11] 2 µM

CC(=O)c1c(O)c(C)c(O)c(Cc2c(O)c3c(c(C(=O)/C=C\c4ccccc4)c2O)OC(C)(C)C=C3)c1O
active: Potency [2] 12.6 µM and 31.6 µM | Potency [21] 0.631 µM | Potency [9] 6.31 µM | Potency [23] 0.794 µM | Potency [11] 2 µM | Potency [24] 2.51 µM | Potency [26] 79.4 µM
inactive: activity change, negative = inhibition [1] -26.6% [at 38 µM] | activity, negative = inhibition [4] -35.6% [at 38 µM] | Potency [5] > 46 µM | Potency [20] | outcome [7] | outcome [8] | Potency [10] | Potency [22] | Potency [25] | Potency [13] | outcome [14] | outcome [15] | outcome [16] | outcome [17] | outcome [18] | outcome [19] | outcome [27]
